# Source: PubChem
# JMJD2E inh: qHTS Assay for Inhibitors of Human Jumonji Domain Containing 2E (JMJD2E); JMJD2E catalytic domain, FDH-coupled NADH fluorescence (FDH is formaldehyde dehydrogenase); Potency, µM (top dose mostly 57.1 µM), for the others: at the top dose activity change, negative = inhibition, actives largely listed as inhibitors; 1.6% of 230,000 active; active = well fitted inhibition curve with a large enough effect, not every such curve was filed as active; inconclusive = small, poorly fitted or top-dose-only effect, or another doubt; inactive = no such curve, though single readings can be large or run the other way;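 also: potency is read from the fitted curve at half-maximal effect; 0% = wells with enzyme and -100% = buffer wells without enzyme; nearly all actives have a fitted effect of over 50% in size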
# ALDH1A1 inh: qHTS Assay for Inhibitors of Aldehyde Dehydrogenase 1 (ALDH1A1); Purified ALDH1A1, NADH fluorescence, propionaldehyde substrate; Potency, µM (series often up to 75.3 µM), for the others: top-dose activity, negative = inhibition, hits mostly inhibitors; 7.3% of 220,000 active; AID 1030, 2008; active = well fitted inhibition curve with a large enough effect, not every such curve was filed as active; inconclusive = small, poorly fitted or top-dose-only effect, or another doubt; inactive = no such curve, though single readings can be large or run the other way;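 also: potency is read from the fitted curve at half-maximal effect; plate controls were no enzyme wells and a reference inhibitor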
# Target sequence (P00352 whole entry, looked up): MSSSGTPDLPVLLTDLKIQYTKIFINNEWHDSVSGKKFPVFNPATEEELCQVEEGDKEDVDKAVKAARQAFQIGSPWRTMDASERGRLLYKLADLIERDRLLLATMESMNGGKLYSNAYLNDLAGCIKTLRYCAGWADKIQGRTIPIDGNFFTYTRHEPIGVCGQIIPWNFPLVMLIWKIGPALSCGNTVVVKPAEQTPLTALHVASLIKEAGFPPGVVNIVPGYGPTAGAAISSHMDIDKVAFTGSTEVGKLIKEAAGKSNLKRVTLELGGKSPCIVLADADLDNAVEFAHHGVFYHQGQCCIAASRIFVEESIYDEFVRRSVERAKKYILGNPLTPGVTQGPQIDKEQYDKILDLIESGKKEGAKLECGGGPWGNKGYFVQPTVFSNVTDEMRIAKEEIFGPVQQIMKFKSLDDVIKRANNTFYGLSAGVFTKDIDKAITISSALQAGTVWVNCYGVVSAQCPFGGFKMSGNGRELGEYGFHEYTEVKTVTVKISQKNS
# LMNA splice mod: qHTS Assay for Modulators of Lamin A Splicing. HeLa LMNA splicing GFP/RFP minigene ratio, 48 h. Potency, µM (top dose mostly 46.1 µM), for inactives: at the top dose ratio change, negative = inhibition, actives largely listed as inhibitors. 0.01% of 200,000 active. AID 1487, 2009; active = well fitted inhibition curve with a large enough effect in the signal ratio, with a control signal flat, not every such curve was filed as active; inconclusive = small, poorly fitted or top-dose-only effect, or effect the other way, or a change in a side signal; the % refers to the signal ratio; also: potency is read from the fitted curve at half-maximal effect; % is scaled to controls: 0 for no effect and ±100 for the full control effect
#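 S3 HeLa cells stably expressing lamin A-EGFP splicing minigene plus DsRed2, 600 cells/well, 48 h compound exposure at 37C. Laser-scanning cytometry; analysed as GFP (500-530 nm)/RFP (575-640 nm) total intensity ratio; 0.5% DMSO vehicle.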
# G9a inh: qHTS Assay for Inhibitors of Histone Lysine Methyltransferase G9a | G9a H3K9 monomethylation, AlphaScreen, 2 h | 8.8% of 350,000 active | Histone-lysine N-methyltransferase EHMT2 (Homo sapiens), Q96KQ7 | Potency, µM (highest dose often 102 µM), without a hit: top-dose activity, negative = inhibition, actives largely listed as inhibitors; also: potency is read from the fitted curve at half-maximal effect; % is scaled to controls: 0 for no effect and ±100 for the full control effect; nearly all actives have a fitted effect of over 75% in size
#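 Compounds were preincubated with 20 nM G9a for 15 min, after which biotinylated H3K9 peptide (500 nM) and SAM (20 uM) started a 2 h room-temperature reaction. Monomethylated product was quantified by antibody-based AlphaScreen chemiluminescence.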
# Sfp PPTase inh: qHTS Assay for Inhibitors of Bacillus subtilis Sfp phosphopantetheinyl transferase (PPTase); 4'-phosphopantetheinyl transferase ffp (Bacillus subtilis), Q9F4F7; Biochemical Sfp PPTase activity, qHTS; Potency, µM, for inactives: largest response in the series, negative = inhibition, usual class: inhibitors; 3.5% of 310,000 active; AID 1490, 2009;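 also: the enzyme is Sfp with the accession as filed and its product quenches rhodamine fluorescence; potency is read from the fitted curve at half-maximal effect; 0% = enzyme reaction without inhibitor and -100% = no enzyme wells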
#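 Sfp 15 nM + cpd, 15 min RT; start w/ rhodamine-CoA 5 uM, BHQ-2-YbbR 12.5 uM (final); 50 mM Hepes pH 7.6, 10 mM MgCl2, 0.01% NP-40, 0.01% BSA; read 525/598 nm at 0 and 30 min.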
# miR-21 reporter: qHTS Assay for Modulators of miRNAs and/orActivators of miR-21; HeLa miR-21 FLuc reporter, luciferase, 48 h; Potency, µM (highest dose often 38.3 µM), inactives show at the highest dose activity change, positive = activation, most hits filed as activators; 340,000 tested, under 10 active;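 also: % of control where 0% means no effect; miR-21 action dims this reporter so a rising signal means less miR-21 action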
#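 Compounds were titrated across several concentrations (up to approximately 40 uM) and incubated 48 hours with HeLa miR-21-FLuc reporter cells (miR-21 target sequence downstream of FLuc, endogenous miR-21). Readout was firefly luciferase luminescence after lytic detection reagent.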
# An asterisk follows results filed as active; ? = inconclusive; . = no result given; [ ] = remark or other dose. The list is not random: actives were taken first. Their share in the collection is about 13%. Unless noted, calls follow the shape of the dose curve; as a rule, active = well fitted curve in the direction sought with a large enough effect; inconclusive = small, poorly fitted or top-dose-only effect, or another doubt; inactive = no such curve, though single readings can be large; an effect the other way counts as inactive or inconclusive.
SMILES,JMJD2E inh,ALDH1A1 inh,LMNA splice mod,G9a inh,Sfp PPTase inh,miR-21 reporter
Cc1cc(C(=O)N/N=C/c2ccc([N+](=O)[O-])cc2)c2ccccc2n1,-4%,4%,.,14%,-9%,?
CCc1ccc(/C=N/Nc2nn[nH]n2)cc1,-2%,6%,-1%,10µM*,5%,-2%
CCOC(=O)c1c(C)n(CCNC(C)=O)c2ccc(O)cc12,1%,11%,-2%,-3%,8%,0%
CCc1ccc(OCCOCCN2CCN(C)CC2)cc1,.,.,.,2.8µM*,?,-3%
CC(NC(=O)Nc1ccc([N+](=O)[O-])cc1)C(c1ccccc1)N1CCOCC1 (stereo unspecified),?,2.5µM*,-4%[46 µM],40µM*,?,0%
Cc1ccc2c(c1)NC(=O)C(CC(=O)NCCCN1CCc3ccccc3C1)O2 (stereo unspecified),-20%,?,-1%,50µM*,50µM*,-9%
CCC(=O)Nc1ccc(C(=O)NNC(=O)C2CCCCC2)cc1,.,.,.,45µM*,-5%,-7%
O=C(NCCF)[C@H]1C[C@@H]1[C@H](NP(=O)(c1ccccc1)c1ccccc1)c1ccccc1,-6%,9%,10%,-25%,0%,-12%
CCCCCSc1nnc(-c2ccc(Br)cc2)o1,.,.,.,138%[59 µM],.,-26%
O=C(COc1cccnc1[N+](=O)[O-])N1N=C(c2ccc(Cl)cc2)CC1c1ccco1 (stereo unspecified),-1%,13µM*,.,-31%,?,-8%
COc1ccc(NC2CCCN(C(=O)CSc3ccccc3)C2)cc1 (stereo unspecified),.,.,.,35µM*,8%,-2%
CC(C)c1nn2c(=O)cc(COC(=O)c3ccc(NC(=O)C4CCCCC4)cc3)nc2s1,.,.,?,18%[59 µM],.,17%
COc1cc(/C=C/C(=O)OCC(=O)NCc2ccco2)ccc1O,.,.,.,40µM*,.,.
CCc1nc(Nc2ccccc2)c2oc3ccccc3c2n1,?,?,3%,-23%[59 µM],-6%,-2%
O=C(CSc1ccc(-c2cccnc2)nn1)Nc1ccc(F)cc1F,.,.,.,?,6%,-1%
COc1cccc(C(=O)/C=C/Nc2cccc(O)c2)c1,1%,-16%,-6%,14µM*,-7%,27%
COc1ccc(CCN(C)C(=O)C(CCSC)NC(=O)c2ccco2)cc1OC (stereo unspecified),.,.,.,-5%[12.7 µM],.,.
S=c1[nH]ncn1/N=C/c1ccccn1,-13%,?,4%,1.1µM*,16µM*,-6%
CCCC(C)C(=O)Nc1nc(C)c(-c2csc(Nc3cc(OC)ccc3OC)n2)s1 (stereo unspecified),?,?,-2%,14µM*,16%,2%
COCCN(C(=O)CSc1nnc(C)n1-c1ccc(C)cc1)c1c(N)n(Cc2ccccc2)c(=O)[nH]c1=O,.,.,.,9%[59 µM],.,.
O=C1CC(c2cccs2)CC2=C1C(c1ccccc1)n1ncnc1N2 (stereo unspecified),-12%,?,-17%,-1%[12.7 µM],15%,-1%
CCOC1=NS(=O)(=O)c2ccccc21,3%,11%,-6%,16%[59 µM],4%,-6%
N#C/C(=C\c1ccc(O)c(Br)c1)C(=O)N1CCCCC1,.,.,.,.,4%,-13%
Cc1ccc(N2C(=O)c3n[nH]c(C)c3C2c2ccco2)cc1 (stereo unspecified),3%,-3%,14%,-4%[12.7 µM],-12%,-39%
CCOC(=O)N1CCC(N2C(=O)c3ccc(C(=O)NCc4ccc(F)cc4)cc3C2=O)CC1,4%,-4%,?,?,-14%,-2%
SMILES,JMJD2E inh,ALDH1A1 inh,LMNA splice mod,G9a inh,Sfp PPTase inh,miR-21 reporter
CCOC(=O)C1CCCCN1C(=O)CCn1nnnc1CN1CCOCC1 (stereo unspecified),.,.,.,3%,15%,-4%
CCC1CCC(N2CCN(c3ccc(F)cc3)CC2)CC1 (stereo unspecified),.,.,.,45µM*,-6%,4%
COCCN(C(=O)CSc1nnc(-c2cccs2)n1N)c1c(N)n(Cc2ccccc2)c(=O)[nH]c1=O,.,.,.,56µM*,24%,-3%
CN(/N=C/c1cc([N+](=O)[O-])ccc1O)c1ccccc1,2%,1%,?,15%[59 µM],-4%,-46%
COc1cc(Br)c(C2CC(=O)Nc3cc4c(cc32)OCCO4)cc1OC (stereo unspecified),.,.,.,?,.,21%
Cn1ccnc1SCC(=O)c1ccc(O)cc1,-1%,?,.,?,-19%,-25%
Nc1cccc2[nH]c(C(F)(F)F)nc12,-26%,3%,-3%[9.22 µM],28µM*,4%,-3%
CCC(C)C(=O)Nc1nc(-c2ccc3c(c2)NC(=O)CO3)cs1 (stereo unspecified),0%,20µM*,-17%,?,5%,-7%
COc1ccccc1/C=C/C=N\N1CCN(Cc2ccccc2Cl)CC1,0%,20µM*,?,14µM*,22µM*,-6%
CCC(C)NC(=S)Nc1ccc2nc(N3CCN(CC)CC3)cc(C)c2c1 (stereo unspecified),?,?,.,?,15%,19%
COc1cccc(C(=O)N/N=c2\oc3c(OC)cccc3cc2C(=O)NCc2ccccc2)c1,-1%,0.32µM*,7%,33%[59 µM],-11%,-12%
